# Data: PubChem BioAssay AID1460 (National Center for Advancing Translational Sciences (NCATS), 2008)
# In all, about 270,000 compounds went through this assay and about 5,800 (2.1%) were called active. Where a call stands in place of a potency, no number is given. Not shown: some 16% with an inconclusive outcome. The sample holds actives, similar compounds and a random draw of the others, so the mix is not that of the screen. The call rests on the fitted dose curve; in most records, active means well fitted inhibition curve with a large enough effect; inconclusive means small, poorly fitted or top-dose-only effect; inactive means flat fitted curve, though single readings scatter.
# Target: Microtubule-associated protein tau (Homo sapiens) (UniProt P10636)
# Sequence (P10636 561-689 P618L limits assumed): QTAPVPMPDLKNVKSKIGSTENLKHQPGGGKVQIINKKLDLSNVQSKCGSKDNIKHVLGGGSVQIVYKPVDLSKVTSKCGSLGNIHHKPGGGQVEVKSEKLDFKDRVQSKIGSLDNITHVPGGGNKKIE
# Assay: qHTS for Inhibitors of Tau Fibril Formation, Thioflavin T Binding; further: nearly all actives have a fitted effect of over 55% in size
# Details: recombinant tau K18 P301L (four-repeat tau fragment), heparin-induced fibrillization, ThT fluorescence; series mostly up to 57.4 µM
# Summary of the method: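 In this qHTS, human K18 P301L tau is incubated with compound and heparin for 6 hr at 37 C, and Thioflavin T fluorescence then reports fibril load.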
# Potency means the concentration at half of the fitted maximal effect.
row,SMILES,Potency
1,Cc1cccc(C(=O)N2c3nc(-c4ccco4)nn3C3(CCCCC3)[C@@H]3CCCC[C@@H]32)c1,inactive
2,CCOC(=O)/C(=N\Nc1ccccc1[N+](=O)[O-])c1csc(Nc2ccccc2)n1,5.01 µM (active)
3,Cc1ccc(NN=Nc2nc3c([nH]2)c(=O)n(C)c(=O)n3C)cc1,28.2 µM (active)
4,O=C(c1cccc(Br)c1)N1CCN(Cc2cc(=O)n3nc(-c4ccccc4)sc3n2)CC1,inactive
5,O=C(Nc1nnc(SCc2ccccc2)s1)c1ccco1,inactive
6,O=S(=O)(NCCS(=O)(=O)N1CCN(c2ccccc2)CC1)c1ccc(Cl)cc1,inactive
7,CCCOc1ccc(-c2cccc(NS(=O)(=O)c3ccccc3)c2)nn1,inactive
8,COc1ccc(NC(=O)N2CCCn3nc(C)cc32)cc1OC,inactive
9,O=C(C1CCC(Cn2c(=O)c3sccc3n(Cc3ccccc3F)c2=O)CC1)N1CCCCC1 (stereo not drawn),inactive
10,Oc1ccccc1/C=N/n1c(-c2cccs2)n[nH]c1=S,inactive
11,Cc1cc(C)c(NC(=O)CSc2nc3nccnc3c(=O)n2CCc2c[nH]c3ccccc23)c(C)c1,inactive
12,COc1ccc(Cn2c(C(=O)O)c(CNCc3cccc(OC)c3)c3ccc(C)cc32)cc1,inactive
13,O=c1cc(-c2ccccc2)nc(N2CCCCC2)[nH]1,inactive
14,COc1ccc(/C=C2/SC(=O)N(CCCCCC(=O)Nc3ccccc3C(=O)O)C2=S)cc1,11.2 µM (active)
15,CN=C1C=C/C(=N/N=c2\ccn(O)cc2C)C=C1C,6.31 µM (active)
16,O=[N+]([O-])c1cccc(-c2nnc3c4ccccc4c4ccccc4n23)c1,inactive
17,COc1ccc(-c2csc(NC(=O)COC(=O)c3ccc(Br)o3)n2)cc1,inactive
18,O=C(Cc1ccc(F)cc1)N/N=C/c1ccc2c(c1)OCO2,inactive
19,Cc1[nH][nH]c(=O)c1C(c1ccc2c(c1)OCO2)c1c(C)[nH][nH]c1=O,inactive
20,Cc1ccnc(-n2sc3ccccc3c2=O)n1,14.1 µM (active)
21,c1ccc(Nc2nc(-c3ccncc3)cs2)nc1,inactive

row,SMILES,Potency
1,CC(=O)N/N=C/c1cc2c(cc1[N+](=O)[O-])OCO2,inactive
2,Nc1ccc(N=Nc2ccccc2Cl)c(N)n1,2 µM (active)
3,CC(=O)Oc1cccc(N2C(=O)C3CC=C(Cl)CC3C2=O)c1 (stereo not drawn),inactive
4,COc1cccc2c1cc1c(=O)n(CC(=O)N3CCN(c4cccc(Cl)c4)CC3)nc(C)n12,inactive
5,O=C(O)/C=C/C(=O)NNc1ccc([N+](=O)[O-])cc1,15.8 µM (active)
6,Cc1ccc(Nc2c3c(nc4ccccc24)CCC3)cc1,inactive
7,CCNC(=O)N1c2ccccc2Sc2ccccc21,inactive
8,CCn1cc(C(=O)NCCc2ccccc2)c(=O)c2cc(S(=O)(=O)N3CCCCCC3)ccc21,inactive
9,COc1cc(/C=N/NC(=O)Nc2ccccc2)ccc1OCCOc1ccccc1C,inactive
10,CC(C)(C)c1ccc(NC(=O)NCc2ccco2)cc1,inactive
11,O=C(CSc1nc2c(c(=O)[nH]1)CN(Cc1ccc3c(c1)OCO3)CC2)Nc1cc(F)ccc1F,inactive
12,O=[N+]([O-])c1cccc2ncccc12,inactive
13,CCc1ccc(NC(=O)C2CCCN2S(=O)(=O)c2ccc3nc(-c4ccccc4)[nH]c3c2)cc1 (stereo not drawn),inactive
14,CCOc1ccc(NC(=O)c2c(NCc3cccc(OC)c3OC)sc3c2CCC3)cc1,inactive
15,O=C(CCC1N=C2c3ccccc3N=C(SCc3ccccc3F)N2C1=O)NCCc1ccccc1 (stereo not drawn),inactive
16,COc1ccc(C(=O)Nc2ccc3c(c2)OCO3)cc1OC,inactive
17,COC(=O)C1=C(C)NC2=C(C(=O)c3ccccc32)C1c1ccc(-c2ccc(C(=O)O)cc2)o1 (stereo not drawn),8.91 µM (active)
18,COc1cc(NC(=O)CSc2nc3nc(C)c(Cc4ccc(C)cc4)c(C)n3n2)cc(OC)c1OC,inactive
19,C=CC[n+]1c(-c2ccc(C)cc2)csc1NNC(=O)Nc1ccccc1,15.8 µM (active)
20,CCC(=O)N1N=C(c2ccc(OC)cc2)CC1c1cn(-c2ccccc2)nc1-c1cccs1 (stereo not drawn),inactive
21,O=C(NC1CC1)c1ccc2c(c1)NC(=O)c1ccccc1S2,inactive

row,SMILES,Potency
1,CC1CCCN(S(=O)(=O)c2ccc3[nH]c(=O)cc(C(=O)NCCc4ccc(Cl)cc4)c3c2)C1 (stereo not drawn),inactive
2,COc1ccc2oc(=O)c(C(=O)O)cc2c1,inactive
3,c1ccc(CSc2nnc(-c3ccco3)c(-c3ccco3)n2)cc1,7.94 µM (active)
4,C=CCNc1scc(-c2ccccc2)[n+]1CC=C,inactive
5,O=C(NNc1ccccn1)c1ccc(Cl)nc1,inactive
6,CC(C)Cn1c(=O)c2ccccc2n2c(-c3cccc(Cl)c3)nnc12,inactive
7,CC(c1ccco1)N(C(=O)COc1ccccc1[N+](=O)[O-])c1ccccn1 (stereo not drawn),inactive
8,CCCc1nn2c(=O)cc(COC(=O)c3ccc(NC(=O)COc4ccc(F)cc4)cc3)nc2s1,inactive
9,Cc1c(-c2nsc(NC(=O)c3cccc(Cl)c3)n2)nnn1-c1ccccc1C(F)(F)F,inactive
10,COc1ccc(C2C(=O)N(C3CCCCCC3)CC(=O)N2CCc2ccc(Cl)cc2)cc1OC (stereo not drawn),inactive
11,COc1ccc(S(=O)(=O)NCc2cccn2Cc2cccc(C)c2)cc1,inactive
12,COc1ccc(CNC(=O)CSc2nc3ccccc3nc2Cc2ccccc2)cc1,inactive
13,Cc1ccnc(Nc2nc3ccccc3s2)n1,inactive
14,COc1cc(C2C(C(=O)OCCC#N)=C(C)NC3=C2S(=O)(=O)c2ccccc23)cc(OC)c1OC (stereo not drawn),inactive
15,CC1=C(C(=O)Nc2ccccc2)C(c2ccco2)C(C#N)=C(SCC(N)=O)N1 (stereo not drawn),inactive
16,COc1ccccc1CN1CCC(CNC(=O)c2cnn(-c3cccc(Cl)c3)c2C2CCN(C(=O)OC(C)(C)C)CC2)CC1,inactive
17,COc1ccc(-n2c(=O)c3sc4ccccc4c3n(CC(=O)Nc3cccc(C)c3)c2=O)cc1,inactive
18,Cc1cccc(-c2nc(SCC(=O)Nc3cc(C)on3)c3c(=O)n(C)c(=O)n(C)c3n2)c1,inactive
19,COc1cc(NC(=O)C2CCN(c3cnccn3)CC2)cc(OC)c1,inactive
20,Fc1ccccc1Oc1ncnc2c1oc1ccccc12,inactive
21,O=C(c1ccc(Br)cc1)N(Cc1cccs1)c1ccc(F)cc1,inactive
